An excerpt weighted towards active compounds, which were near 20% of everything screened.
Pf growth 48h – inhibits P. falciparum growth in the first generation, 48 h; P. falciparum luciferase growth in erythrocytes, 48 h; AID 504832; hit rate 5.9% among 310,000; Potency, µM (doses to about 28.7 µM), without a hit: at the top dose activity change, negative = inhibition, hits mostly inhibitors; further: potency means the concentration at half of the fitted maximal effect; on the % scale 0 is the no-effect control and ±100 the full control effect
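Read-out is firefly luciferase luminescence from an integrated reporter in P. falciparum, so falling signal marks reduced parasite growth. Infected erythrocytes were at 2% hematocrit and 0.1% parasitemia (final) in Albumax-supplemented RPMI 1640.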
HCMV inh – inhibitors of human cytomegalovirus; HFF cells, HCMV-luciferase reporter, 72 h; stronger effect = lower value; activity change, negative = inhibition, % at 57.5 µM; hit rate 4.5% among 410,000; AID 1259415; in the data active means activity change below about -60%; inconclusive means no clear call, values can overlap the other calls; inactive means above about -39%; further: on the % scale 0 is the no-effect control and ±100 the full control effect
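Inhibition of viral replication was scored as loss of reporter luminescence in HFFs infected with HCMV-luciferase (MOI 1 PFU/cell) for 72 h; compounds tested at 2 doses, normalized to buffer and Salinomycin controls.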
Pf growth 96h – inhibits malaria parasite growth, 96 h | Potency, µM (top dose mostly 28.7 µM), without a hit: top-dose activity change, negative = inhibition, most hits filed as inhibitors | P. falciparum luciferase reporter growth, 96 h | AID 504834 | hit rate 6.9% among 320,000; further: potency means the concentration at half of the fitted maximal effect; on the % scale 0 is the no-effect control and ±100 the full control effect
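Delayed-death screen, second-generation endpoint: infected erythrocytes, 2% hematocrit, 0.05% parasitemia final; 96 hours at 37 C, 5% CO2; luciferase detection reagent; luminescence decrease equals reduced growth.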
CHX counter – affects cycloheximide protein synthesis inhibition readout, counter-screen | cell reporter, cycloheximide protein synthesis inhibition counterscreen | max response, % | hit rate 12% among 300,000; in the data active means max response mostly above about 13%, no sharp cut-off; inactive means mostly below about 14%; further: read at 38.3 µM for the half of the compounds with a filed dose; 0% is about no effect
Shiga toxin inh – inhibitors of Shiga toxin in Vero cells. hit rate 9.2% among 290,000. inhibition, % at 38.7 µM. AID 2315. Vero cells, Shiga toxin protein synthesis inhibition reporter; in the data active means inhibition mostly above about 28%, no sharp cut-off; inactive means mostly below about 43%; further: 0% is about no effect
Active calls of the source: *; ? = inconclusive; nt = not tested or not shown. Unless noted, the call rests on the fitted dose curve; in most records, active means well fitted inhibition curve with a large enough effect; inconclusive means small, poorly fitted or top-dose-only effect, or another doubt; inactive means no such curve, though single readings can be large or run the other way.

SMILES	Pf growth 48h	HCMV inh	Pf growth 96h	CHX counter	Shiga toxin inh
O=C(Nc1cc(Cl)cc(Cl)c1)C1CC(=O)N(C2CCCC2)C1 (configuration not stated)	10%	1	100%	nt	nt
CCCCC(=O)Nc1ccc2c(c1)nc1n2CCSC1	134%	28	nt	27*	65*
COc1cc(OC)cc(C(=O)Nc2ccc(-c3nc4ccccc4o3)cc2)c1	?	2	nt	12	48*
CCCCOc1ccc(C(=O)N2CCN(c3ncccn3)CC2)cc1	?	27	?	7	nt
COc1ccc(S(=O)(=O)NCc2ccco2)c2ccccc12	-5%	-66*	nt	14	56
COc1cccc(CNc2ccc(N3CCC(C)CC3)cc2)c1OC	1.9µM*	-38	?	13	17
Fc1ccc(-c2nc3ccncc3[nH]2)cc1	nt	26	?	23*	28
CCOC(=O)c1cnc(SCc2nc(N)nc(Nc3ccc(F)cc3)n2)nc1N	-9%	-96*	?	9.5*	43
Cn1c(SCC(=O)NC2CCS(=O)(=O)C2)nnc1-c1ccco1 (configuration not stated)	10%	44	5%	nt	nt
CC(C)NC(=O)NC(=O)COC(=O)c1cc[n+]([O-])cc1	6%	3	31%	-4	2
Fc1ccc(-c2nc(-c3cnccn3)no2)c(Cl)c1	291%	61	233%	40*	83*
COC(=O)[C@]12CCCCC=C1N(Cc1ccccc1)C(=O)[C@H](CC(=O)NCC13CC4CC(CC(C4)C1)C3)C2	nt	-17	nt	nt	nt
Cc1nnc(SCC(=O)Nc2sccc2C#N)s1	9%	32	1%	14	-16
O=C(OCn1nnc2ccccc2c1=O)c1ccc(N2CCOCC2)c([N+](=O)[O-])c1	14%	-5	0%	11	2
COc1ccc(-c2cc(-c3ccc(OC)cc3)nc(-c3ccc4c(c3)NC(=O)CO4)c2)cc1	?	24	nt	2	15
COc1ccc(C2=C(C)C(N3CCN(C(=O)c4ccco4)CC3)=NS2(=O)=O)cc1	16%	22	21%	-9	8
O=S(=O)(c1ccccc1)c1nc(-c2ccco2)oc1NCc1ccco1	?	-15	nt	2	-2
Cc1cc(N)n(-c2ccccc2)n1	12%	16	199%	13	21
[O-][n+]1ccccc1SSc1cccc[n+]1[O-]	0.85µM*	nt	0.48µM*	nt	nt
CC1CCN(CC(=O)Nc2ccc(Cl)cc2[N+](=O)[O-])CC1	6%	?	-7%	18*	16
Cc1c(NC(=S)NC(NC(=O)CC(C)C)C(Cl)(Cl)Cl)c(=O)n(-c2ccccc2)n1C (configuration not stated)	-15%	10	?	-4	-6
O=C(CSc1nnc(C2CC2)n1CC1CCCO1)Nc1ccc(Cl)cc1 (configuration not stated)	28%	22	30%	13	31*
CC(C)N(Cc1nccn1C)C(=O)CC1C(=O)NCCN1Cc1ccc(F)cc1 (configuration not stated)	16%	-36	13µM*	-11	9
COc1ccccc1CCNCc1ccc(OC)c(OCc2ccccc2)c1	0%	?	0%	-3	-10
Cc1ccccc1C1=NOC2CN(C(=O)/C=C/c3ccccc3)CC12 (configuration not stated)	nt	-11	nt	nt	nt
SMILES	Pf growth 48h	HCMV inh	Pf growth 96h	CHX counter	Shiga toxin inh
O=c1c2cnn(-c3ccc(F)cc3)c2ncn1Cc1ccccc1Cl	nt	-2	nt	nt	nt
Cc1ccc(-c2nc3ccccn3c2Nc2ccc3c(c2)OCO3)cc1	nt	0	nt	nt	nt
O=C(OCc1cccnc1)C1=Cc2ccccc2OC1	7%	-103*	11%	23	40*
COCCNCC1C(Oc2ccc(Cl)cc2)C(=O)N1c1ccccc1C (configuration not stated)	?	-16	188%	-6	-10
COc1ccc(NC(=O)c2ccc(COc3ccccc3Br)o2)c(OC)c1	nt	-11	nt	nt	nt
N/C(CCS(=O)(=O)c1ccc(Cl)cc1)=N\OC(=O)c1ccccc1C(F)(F)F	3.7µM*	-11	9.3µM*	2	-4
O=C(NCC1CCN(Cc2ccc(F)cc2)CC1)C1CCCN(c2ncnc3c2nc2n3CCCCC2)C1 (configuration not stated)	?	-61*	9.3µM*	-1	-7
CC(C)(C)OC(=O)/C=C/[C@H]1Cc2ccccc2N1	nt	19	nt	nt	nt
Cc1cc(C(=O)COC(=O)/C=C/c2ccco2)c(C)n1C	nt	-14	nt	nt	nt
CCOC(=O)c1ccc(Nc2nc(-c3cccnc3)nc3ccccc23)cc1	5.9µM*	?	79%	8	-17
Cc1cccc(NC(=S)c2nc3ccccc3s2)c1	217%	104	85%	28*	86*

Bioassay records as filed in PubChem BioAssay.
